Consider 15 compounds from PubChem BioAssay (NCATS).

Where “and” joins values, the source holds several entries; their conditions need not be identical. Identical values can stand only once. Records with an inconclusive call do not appear. Calls of active or inactive are those of the source. Unless noted, calls come from the whole dose curve; as a rule, active = well fitted curve in the direction sought with a large enough effect; inconclusive = small, poorly fitted or top-dose-only effect, or another doubt; inactive = no such curve, though single readings can be large; an effect the other way counts as inactive or inconclusive.

A short description of experiment [1]: qHTS Assay for Lipid Storage Modulators (AID 1519; calls by dose curve; for activity change, negative = inhibition: % is set by controls: 0 for no effect and ±100 for the full control effect). To be noted: Drosophila S3 cells, BODIPY lipid droplet/cell ratio, laser cytometry, cells loaded with oleic acid. The essentials:
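Cells seeded at 5,000 per well were treated with compounds over a concentration series and loaded with oleic acid (400 uM, as added). Lipid droplet fluorescence (488 nm excitation, 500-530 nm channel) was read by laser-scanning cytometry and normalized to 20 uM Triacsin C.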

Experiment [2] addresses Alpha-galactosidase A (Homo sapiens) (UniProt P06280). As to the kind of experiment: Counterscreen for Glucocerebrosidase Inhibitors: qHTS Assay for Human alpha-Galactosidase at pH 4.5 (AID 992). Note: 0% is about no effect. To be noted: purified enzyme, fluorogenic substrate; series mostly up to 76.9 µM. The essentials:
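Each compound is preincubated briefly with 2 nM enzyme before substrate addition (80 uM); plates then sit 20 min at ambient temperature, are quenched with 1M NaOH/1M glycine, and read fluorometrically.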

In experiment [3] the target is alpha-glucosidase (Oryza sativa, rice) (UniProt Q653V4). Description: Counterscreen for Glucocerebrosidase Inhibitors: qHTS Assay for Rice alpha-Glucosidase at pH 5.0 (AID 997).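 Note: 0% = full activity with enzyme and -100% = basal without enzyme.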 To be noted: rice alpha-glucosidase enzyme activity; series mostly up to 76.9 µM. Put shortly:
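Endpoint fluorogenic assay at pH 5.0: compounds (0.7 nM to 77 uM) titrated against 4 nM rice enzyme and 400 uM 4-MU-alpha-glucoside for 20 min at room temperature; NaOH/glycine stop, read ex 365/em 440 nm, Hill-fitted AC50.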
A general note: A counterscreen serves to expose hits that act by an unwanted route or on another target.

The nature of experiment [4]: Validation of Assay for Modulators of Lamin A Splicing (AID 1459; active = well fitted curve in the direction sought with a large enough effect in the signal ratio; the % refers to the signal ratio;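 note: cells exposed to compound for two days before reading; 0% is about no effect; ratio rise marks activators and ratio drop marks inhibitors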). To be noted: Lamin A splicing dual RFP/GFP fluorescence reporter; series mostly up to 9.22 µM. The essentials:
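HeLa S3 lamin A-EGFP/DsRed2 stable clone, 600 cells/well, Opti-MEM 2% FBS; compounds by pin tool; 48 hrs, 37 °C/5% CO2; Acumen 488 nm scan, objects 10-100 um; GFP/RFP intensity ratio.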

The target in experiment [5] is DNA repair nuclease/redox regulator APEX1 (Homo sapiens) (UniProt P27695). Description: qHTS Validation Assay for Inhibitors of the Human Apurinic/apyrimidinic Endonuclease 1 (APE1) (AID 1705;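 note: TAMRA fluorescence gain over two minutes as APE1 cuts a quenched THF abasic duplex; % is set by controls: 0 for no effect and ±100 for the full control effect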). To be noted: purified APE1 endonuclease activity, fluorescence, titration; series mostly up to 57.1 µM. The essentials:
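qHTS, 1536-well. APE1 + cpd 15 min RT → 50 nM TAMRA/BHQ-2 THF-abasic dsDNA substrate → kinetic fluorescence, 3 reads/60 s; delta(read3−read1) = reaction progress. No-enzyme buffer = negative control.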

Experiment [6] in a line: Counterscreen for APE1 Inhibitors: Fluorescent Dye Displacement Validation Assay (AID 1707).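 Note: plate controls were ThO with dsDNA and no compound for no effect and ThO without dsDNA for full effect.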 To be noted: fluorescent dye displacement from DNA; series mostly up to 57.1 µM. Put shortly:
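Loss of Thiazole Orange fluorescence marks promiscuous DNA binders. The dye (250 nM) is mixed with 50 nM abasic-site dsDNA in pH7.5 Tris buffer containing MgCl2, then compounds are added and emission is read once.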

The target of experiment [7] is Endonuclease 4 (Escherichia coli (strain K12)) (UniProt P0A6C1). Description: Counterscreen for APE1 Inhibitors: qHTS Validation Assay for Inhibitors of Endonuclease IV (AID 1708). Note: % is set by controls: 0 for no effect and ±100 for the full control effect. To be noted: E. coli endonuclease IV, DNA cleavage fluorescence; series mostly up to 57.1 µM. The essentials: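 Conditions: 2 nM enzyme, 50 nM TAMRA/BHQ-2 substrate, pH 7.5 Tris buffer with 2 mM MgCl2, RT. Compound preincubation 15 min; readout three fluorescence reads 60 s apart, third-minus-first.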

Experiment [8] can be described thus: Cell Viability - LYMP2-026 (AID 989).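 Note: cells exposed to compound for 24 h at 37 °C; % is set by controls: 0 for no effect and ±100 for the full control effect; nearly all actives have a fitted effect of over 50% in size.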 To be noted: LYMP2-026 lymphoblastoid cell viability, qHTS; series mostly up to 92.2 µM. Put shortly:
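Cells are seeded at 2500 per well and held 5 hr at 37 C. Compounds are added in concentration series for 24 hr, then CellTiter-Glo reagent is applied and luminescence read.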
(In general: Quantitative high-throughput screening tests each substance at several concentrations.)

Setting [9] is: measured here: cell count channel max response.
[10] abbreviates: measured here: lipid channel max response.

Sequence of Alpha-galactosidase A (Homo sapiens) (P06280 whole entry, looked up): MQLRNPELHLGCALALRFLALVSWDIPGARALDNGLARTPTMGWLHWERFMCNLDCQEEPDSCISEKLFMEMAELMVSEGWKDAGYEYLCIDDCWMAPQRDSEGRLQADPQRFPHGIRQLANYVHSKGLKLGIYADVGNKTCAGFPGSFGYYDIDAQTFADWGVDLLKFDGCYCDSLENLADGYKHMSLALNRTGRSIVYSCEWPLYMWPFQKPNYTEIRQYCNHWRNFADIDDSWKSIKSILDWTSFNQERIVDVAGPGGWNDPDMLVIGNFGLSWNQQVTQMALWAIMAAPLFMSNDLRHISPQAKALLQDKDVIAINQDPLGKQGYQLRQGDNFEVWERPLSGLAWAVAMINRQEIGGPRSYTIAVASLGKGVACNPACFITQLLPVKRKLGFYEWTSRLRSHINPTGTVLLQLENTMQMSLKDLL
Sequence of DNA repair nuclease/redox regulator APEX1 (Homo sapiens) (P27695 whole entry, looked up): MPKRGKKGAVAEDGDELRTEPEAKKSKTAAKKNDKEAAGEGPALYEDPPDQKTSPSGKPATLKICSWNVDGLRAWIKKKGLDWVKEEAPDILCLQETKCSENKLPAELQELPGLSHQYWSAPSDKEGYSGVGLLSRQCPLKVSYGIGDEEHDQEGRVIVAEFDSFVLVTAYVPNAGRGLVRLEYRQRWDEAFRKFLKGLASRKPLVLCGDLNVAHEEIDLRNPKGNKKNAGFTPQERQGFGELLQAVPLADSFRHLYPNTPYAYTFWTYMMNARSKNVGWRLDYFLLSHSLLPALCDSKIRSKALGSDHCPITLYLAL

In the case of `CC(COc1ccccc1)NC(C)C(O)c1ccc(O)cc1` (stereo not drawn), in experiment [1] (at 57.5 µM (top of the series)), the activity change, negative = inhibition is 4.19% (inactive). For the same compound, the max response in experiment [1] (setting [9]) was 1.34%; in experiment [1] (setting [10]) it was 8.74%.
Consider `CCCCCCCCCCCCCCCC(=O)NCCO`, for which the result in experiment [2], in experiment [3] and in experiment [4] was inactive. For the same compound, the Potency result in experiment [5], in experiment [6] and in experiment [7] was “inactive” in each case.
Take `O=C(O)c1ccccc1O`: the activity change, negative = inhibition in experiment [1] (at 57.5 µM (top of the series)) was 9.55% (inactive). Further, the results for the max response in experiment [1] (setting [9]) and in experiment [1] (setting [10]) were 11.4% and 27.4%, respectively.
For `CCN(CC)CCOC(=O)C1(C2CCCCC2)CCCCC1`, the outcome in experiment [2], in experiment [3] and in experiment [4] was inactive. Besides, the activity change, negative = inhibition in experiment [1] (at 25.7 µM (top of the series)) was -3.18% (inactive); in experiment [1] (at 57.5 µM (top of the series)), 4.04% (inactive) and 0.569% (inactive). In addition, the max response was 0.165% and 5.59% and 10.8% in experiment [1] (setting [9]); -2.15% and 9.9% and 9.37% in experiment [1] (setting [10]). The Potency result in experiment [5], in experiment [6] and in experiment [7] was “inactive” in each case.
Take `COC(=O)C1=C(C)NC(C)=C(C(=O)OC)C1c1ccccc1[N+](=O)[O-]`: the Potency result in experiment [8], in experiment [5], in experiment [6] and in experiment [7] was “inactive” in each case. Moreover, the compound was called inactive in experiment [2], in experiment [3] and in experiment [4].
As for `CC(CN1c2ccccc2Sc2ccccc21)N(C)C` (stereo not drawn), the outcome in experiment [4] was inactive. Moreover, the activity change, negative = inhibition in experiment [1] (at 57.5 µM (top of the series)) is 7.97% (inactive) and 1.76% (inactive). In addition, the max response in experiment [1] (setting [9]) is 24.2% and 6.53%; in experiment [1] (setting [10]) it was 44.6% and 8.19%. Besides, the Potency result in experiment [5], in experiment [6] and in experiment [7] was “inactive” each time.
For the compound `O=c1cc[nH]c(=S)[nH]1`, in experiment [1] (at 57.5 µM (top of the series)), the activity change, negative = inhibition was 7.12% (inactive). Besides, the figures for the max response in experiment [1] (setting [9]) and in experiment [1] (setting [10]) were 11.5% and 29.2%, respectively.
Take `CCCCOc1cc(C(=O)OCCN(CC)CC)ccc1N`: in experiment [1] (at 25.7 µM (top of the series)), the activity change, negative = inhibition is -1.04% (inactive). Moreover, the max response was -13.7% in experiment [1] (setting [9]) and -14% in experiment [1] (setting [10]).
Taken in the same sequence, the figures for `CCOc1ccc2ccccc2c1C(=O)N[C@@H]1C(=O)N2[C@@H]1SC(C)(C)[C@@H]2C(=O)O` were -0.855% (inactive), -15.7% and -15.1%.
As for `CN1CCN(C2Cc3ccccc3Sc3ccc(Cl)cc32)CC1` (stereo not drawn), the compound was classed as inactive in experiment [4]. The activity change, negative = inhibition in experiment [1] (at 57.5 µM (top of the series)) was 1.27% (inactive). For the same compound, the max response in experiment [1] (setting [9]) was -11.4%; in experiment [1] (setting [10]) it was -9.31%. Moreover, the Potency result in experiment [5] and in experiment [6] was “inactive” throughout.
For `O=C1N=C(O)CN1/N=C/c1ccc(-c2ccc([N+](=O)[O-])cc2)o1`, the compound was called inactive in experiment [4]. Besides, the Potency entry in experiment [5] and in experiment [7] was “inactive” throughout.
For `COc1ccc(Cl)cc1C(=O)NCCc1ccc(S(=O)(=O)NC(=O)NC2CCCCC2)cc1`, the call in experiment [2], in experiment [3] and in experiment [4] was inactive. The activity change, negative = inhibition is 1.56% (inactive) in experiment [1] (at 25.7 µM (top of the series)); 12.5% (inactive) and -0.0195% (inactive) in experiment [1] (at 57.5 µM (top of the series)). The max response in experiment [1] (setting [9]) was 8.8% and 2.97% and -31.1%; in experiment [1] (setting [10]), 12.4% and 18.9% and -32.5%. For the same compound, the Potency entry in experiment [5], in experiment [6] and in experiment [7] was “inactive” each time.
As for `O=C1NS(=O)(=O)c2ccccc21`, in experiment [1] (at 57.5 µM (top of the series)), the activity change, negative = inhibition is 6.8% (inactive). In addition, the max response turned out to be 18.3% in experiment [1] (setting [9]) and 29.2% in experiment [1] (setting [10]).
`Cc1cc2c(cc1S(N)(=O)=O)S(=O)(=O)CCC2`: the activity change, negative = inhibition in experiment [1] (at 25.7 µM (top of the series)) is -2.69% (inactive). Besides, the max response turned out to be 5.71% in experiment [1] (setting [9]) and 1.67% in experiment [1] (setting [10]).
As for `N=c1c[n+](N2CCOCC2)[n-]o1`, the call in experiment [2], in experiment [3] and in experiment [4] was inactive. Further, the activity change, negative = inhibition in experiment [1] (at 57.5 µM (top of the series)) is -0.431% (inactive). Besides, the results for the max response in experiment [1] (setting [9]) and in experiment [1] (setting [10]) were 25.9% and 27.5%, respectively. Moreover, the Potency entry in experiment [6] and in experiment [7] was “inactive” each time.
